From the supplement of paper PMC10849652
Of roughly 7,900 targets only a part is listed; those with a hit were picked by preference. About 0.6% of all pairs of compound and target were hits.

compound: C1=CC=C2C(=C1)C3=NNC4=CC=CC(=C43)C2=O; assay: log2 fold change, soluble protein after heating vs DMSO (PISA); higher = thermal stabilisation; K562 cells, 10 uM, 30 min; active = over 0.2 and 3.5 SD of the protein, either way, in both replicates (recomputed)
Outline: (§1)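 For each measurement, 10 μM compound was applied for 30 min to K562 cells at 2×10^6 cells/mL. Aliquots were heated for 3 min across 48°C-58°C, pooled, and extracted in PBS with 0.5% NP-40 at 4°C; the supernatant after 21,000xg for 90 min was soluble protein. This was quantified by TMTpro 16plex LC-MS/MS with channel sums equalised, and thermal stability was reported relative to control samples from duplicates, on a log2 fold-change scale.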

Sequence of UniProt Q5THK1 (Q5THK1 whole entry, looked up): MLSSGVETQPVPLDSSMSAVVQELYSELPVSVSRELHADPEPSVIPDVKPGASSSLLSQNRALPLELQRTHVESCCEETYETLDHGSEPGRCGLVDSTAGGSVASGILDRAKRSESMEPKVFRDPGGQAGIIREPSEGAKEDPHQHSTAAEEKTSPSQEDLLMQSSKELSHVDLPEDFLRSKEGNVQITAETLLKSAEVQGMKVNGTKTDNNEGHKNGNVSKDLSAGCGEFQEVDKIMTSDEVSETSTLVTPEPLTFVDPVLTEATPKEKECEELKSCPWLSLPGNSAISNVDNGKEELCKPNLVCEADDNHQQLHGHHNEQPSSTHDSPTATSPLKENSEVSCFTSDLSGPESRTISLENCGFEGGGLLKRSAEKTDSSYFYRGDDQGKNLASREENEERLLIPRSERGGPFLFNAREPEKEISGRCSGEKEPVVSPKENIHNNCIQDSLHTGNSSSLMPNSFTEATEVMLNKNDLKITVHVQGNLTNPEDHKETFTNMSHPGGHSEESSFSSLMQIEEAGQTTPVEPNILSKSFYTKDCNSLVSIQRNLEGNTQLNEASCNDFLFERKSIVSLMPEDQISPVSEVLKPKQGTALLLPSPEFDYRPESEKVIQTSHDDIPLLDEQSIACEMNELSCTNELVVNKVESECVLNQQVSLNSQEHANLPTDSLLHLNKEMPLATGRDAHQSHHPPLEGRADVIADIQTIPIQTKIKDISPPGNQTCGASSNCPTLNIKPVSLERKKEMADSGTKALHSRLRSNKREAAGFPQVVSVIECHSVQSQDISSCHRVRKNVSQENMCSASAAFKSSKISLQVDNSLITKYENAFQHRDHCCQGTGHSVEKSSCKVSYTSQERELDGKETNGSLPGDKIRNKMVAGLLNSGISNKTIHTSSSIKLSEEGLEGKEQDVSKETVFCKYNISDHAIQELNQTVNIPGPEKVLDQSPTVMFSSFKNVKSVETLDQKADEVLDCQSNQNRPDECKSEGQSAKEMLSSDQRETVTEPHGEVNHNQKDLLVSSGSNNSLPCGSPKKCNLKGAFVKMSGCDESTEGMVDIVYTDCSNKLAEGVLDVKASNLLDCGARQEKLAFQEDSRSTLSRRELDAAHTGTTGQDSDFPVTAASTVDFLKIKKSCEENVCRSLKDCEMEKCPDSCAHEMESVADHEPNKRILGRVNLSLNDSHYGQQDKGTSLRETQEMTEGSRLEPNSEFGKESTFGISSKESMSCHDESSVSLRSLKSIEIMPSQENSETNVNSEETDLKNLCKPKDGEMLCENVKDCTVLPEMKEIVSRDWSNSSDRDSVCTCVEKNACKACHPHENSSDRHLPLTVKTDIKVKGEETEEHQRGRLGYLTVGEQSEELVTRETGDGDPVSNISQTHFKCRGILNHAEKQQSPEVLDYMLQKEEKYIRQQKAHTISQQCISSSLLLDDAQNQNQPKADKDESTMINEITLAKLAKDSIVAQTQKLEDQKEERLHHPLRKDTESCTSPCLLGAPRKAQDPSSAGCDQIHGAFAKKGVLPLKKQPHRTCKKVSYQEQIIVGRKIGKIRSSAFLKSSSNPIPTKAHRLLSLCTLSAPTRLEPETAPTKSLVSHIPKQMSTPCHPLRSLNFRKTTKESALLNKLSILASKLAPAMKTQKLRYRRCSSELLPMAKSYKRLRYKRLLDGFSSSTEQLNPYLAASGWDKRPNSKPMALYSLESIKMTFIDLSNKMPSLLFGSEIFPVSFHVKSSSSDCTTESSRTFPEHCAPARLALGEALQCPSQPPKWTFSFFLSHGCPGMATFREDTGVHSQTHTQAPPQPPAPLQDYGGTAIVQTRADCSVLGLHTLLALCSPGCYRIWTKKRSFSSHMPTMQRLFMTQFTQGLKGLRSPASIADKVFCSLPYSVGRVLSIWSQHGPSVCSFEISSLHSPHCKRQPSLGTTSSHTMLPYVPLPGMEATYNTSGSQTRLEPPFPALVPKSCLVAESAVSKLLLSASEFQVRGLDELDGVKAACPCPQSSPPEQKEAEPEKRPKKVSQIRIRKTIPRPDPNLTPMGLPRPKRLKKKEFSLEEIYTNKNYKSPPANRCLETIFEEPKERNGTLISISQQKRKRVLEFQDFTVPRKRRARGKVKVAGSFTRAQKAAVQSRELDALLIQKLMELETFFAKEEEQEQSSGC
Sequence of UniProt Q9UHX1 (Q9UHX1 whole entry, looked up): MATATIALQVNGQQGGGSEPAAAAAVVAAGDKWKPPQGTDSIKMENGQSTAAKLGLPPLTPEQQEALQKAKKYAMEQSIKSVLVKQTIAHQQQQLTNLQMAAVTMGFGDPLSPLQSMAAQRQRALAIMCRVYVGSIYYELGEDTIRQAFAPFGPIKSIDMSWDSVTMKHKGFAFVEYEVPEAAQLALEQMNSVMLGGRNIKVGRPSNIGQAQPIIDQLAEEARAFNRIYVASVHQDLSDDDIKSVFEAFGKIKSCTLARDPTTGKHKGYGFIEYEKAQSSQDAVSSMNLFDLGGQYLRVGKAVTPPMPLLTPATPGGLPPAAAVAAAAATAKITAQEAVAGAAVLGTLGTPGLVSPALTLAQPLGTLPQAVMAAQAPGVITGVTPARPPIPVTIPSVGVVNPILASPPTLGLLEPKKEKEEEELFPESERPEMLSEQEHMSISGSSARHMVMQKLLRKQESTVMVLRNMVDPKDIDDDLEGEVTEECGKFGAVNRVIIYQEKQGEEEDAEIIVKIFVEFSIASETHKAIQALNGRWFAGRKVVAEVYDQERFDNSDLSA
Sequence of UniProt P41247 (P41247 whole entry, looked up): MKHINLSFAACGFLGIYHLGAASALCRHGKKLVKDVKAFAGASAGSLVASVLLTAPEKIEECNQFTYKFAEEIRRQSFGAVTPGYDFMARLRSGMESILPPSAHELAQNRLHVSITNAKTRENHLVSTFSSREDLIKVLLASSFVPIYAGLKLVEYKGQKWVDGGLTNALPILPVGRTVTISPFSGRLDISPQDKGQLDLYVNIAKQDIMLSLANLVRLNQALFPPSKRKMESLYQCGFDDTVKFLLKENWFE
Sequence of UniProt Q14289 (Q14289 whole entry, looked up): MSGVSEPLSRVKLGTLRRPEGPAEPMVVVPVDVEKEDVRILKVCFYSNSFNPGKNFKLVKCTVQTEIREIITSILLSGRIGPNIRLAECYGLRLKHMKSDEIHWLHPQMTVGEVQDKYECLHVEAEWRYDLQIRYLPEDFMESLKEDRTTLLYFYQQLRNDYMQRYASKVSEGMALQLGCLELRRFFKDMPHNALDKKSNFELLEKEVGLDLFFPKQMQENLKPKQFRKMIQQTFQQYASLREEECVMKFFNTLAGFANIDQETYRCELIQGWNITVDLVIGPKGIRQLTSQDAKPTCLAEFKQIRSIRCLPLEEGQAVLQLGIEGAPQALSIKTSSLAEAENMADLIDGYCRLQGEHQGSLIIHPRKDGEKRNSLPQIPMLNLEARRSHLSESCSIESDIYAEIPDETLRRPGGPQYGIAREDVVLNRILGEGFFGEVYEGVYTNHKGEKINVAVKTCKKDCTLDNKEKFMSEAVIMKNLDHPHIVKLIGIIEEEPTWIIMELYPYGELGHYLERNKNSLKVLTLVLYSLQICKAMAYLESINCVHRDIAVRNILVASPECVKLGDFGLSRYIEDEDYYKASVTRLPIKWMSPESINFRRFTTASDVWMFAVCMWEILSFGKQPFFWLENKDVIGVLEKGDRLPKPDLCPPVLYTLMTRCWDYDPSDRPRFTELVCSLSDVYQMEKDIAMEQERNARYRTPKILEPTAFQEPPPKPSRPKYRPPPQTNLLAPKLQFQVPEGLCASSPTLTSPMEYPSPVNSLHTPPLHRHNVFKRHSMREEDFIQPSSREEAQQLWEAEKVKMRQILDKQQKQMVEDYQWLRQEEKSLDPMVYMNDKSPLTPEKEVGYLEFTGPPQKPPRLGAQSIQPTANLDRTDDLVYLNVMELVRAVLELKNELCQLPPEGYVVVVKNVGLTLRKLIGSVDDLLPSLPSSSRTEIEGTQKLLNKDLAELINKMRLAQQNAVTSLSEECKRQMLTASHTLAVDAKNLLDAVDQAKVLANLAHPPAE
Sequence of UniProt P07205 (P07205 whole entry, looked up): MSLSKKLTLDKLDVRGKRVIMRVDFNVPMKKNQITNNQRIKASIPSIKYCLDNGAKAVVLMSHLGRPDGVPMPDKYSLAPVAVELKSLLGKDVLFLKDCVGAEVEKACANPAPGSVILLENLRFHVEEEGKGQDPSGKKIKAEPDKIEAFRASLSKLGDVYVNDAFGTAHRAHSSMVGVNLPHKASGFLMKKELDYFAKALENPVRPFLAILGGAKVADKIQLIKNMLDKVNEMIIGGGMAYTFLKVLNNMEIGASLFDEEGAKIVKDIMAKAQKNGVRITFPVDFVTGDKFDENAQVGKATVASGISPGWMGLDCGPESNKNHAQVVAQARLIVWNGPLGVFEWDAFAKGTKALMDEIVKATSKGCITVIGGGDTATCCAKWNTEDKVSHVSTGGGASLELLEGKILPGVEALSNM
Sequence of UniProt Q8N2W9 (Q8N2W9 whole entry, looked up): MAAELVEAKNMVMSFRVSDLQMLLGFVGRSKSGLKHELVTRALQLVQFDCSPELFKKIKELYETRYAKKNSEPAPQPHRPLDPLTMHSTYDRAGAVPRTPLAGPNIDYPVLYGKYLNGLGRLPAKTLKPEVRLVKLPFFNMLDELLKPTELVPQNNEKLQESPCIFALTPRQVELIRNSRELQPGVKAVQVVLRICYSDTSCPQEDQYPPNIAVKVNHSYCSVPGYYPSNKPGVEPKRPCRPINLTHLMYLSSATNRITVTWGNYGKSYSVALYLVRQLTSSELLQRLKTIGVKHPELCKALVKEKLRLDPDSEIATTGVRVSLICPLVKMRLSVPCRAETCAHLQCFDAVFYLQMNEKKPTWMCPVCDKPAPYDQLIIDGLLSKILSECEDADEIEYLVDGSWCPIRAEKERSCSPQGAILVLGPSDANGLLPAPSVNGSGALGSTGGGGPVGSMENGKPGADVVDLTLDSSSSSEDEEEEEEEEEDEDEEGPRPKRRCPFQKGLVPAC

log2 fold change, inactive:
PCF11 (UniProt O94913) 0.083, POGZ (UniProt Q7Z3K3) 0.082, PSMA3 (UniProt H0YJ03) -0.006, PPP2R5B (UniProt Q15173) 0.124, PEX5 isoform 4 (UniProt P50542) -0.082, PUM1 (UniProt Q14671) 0.051, PUF60 isoform 2 (UniProt Q9UHX1) 0.046, PGK2 (UniProt P07205) -0.012, PRKD3 (UniProt O94806) -0.507, PNPLA4 (UniProt P41247) 0.059, PSD3 (UniProt Q9NYI0) 0.018, PKM isoform 2 (UniProt P14618) 0.04, PRR14L (UniProt Q5THK1) -0.091, PTK2B (UniProt Q14289) -0.066, PI4K2B (UniProt Q8TCG2) -0.007

compound: C1CCN(C1)C(=O)NC2=CC=CC(=C2)NC3=NC=C(C(=N3)NCCC4=CN=CN4)Br; assay: as above
Outline: as §1

log2 fold change, inactive:
PCNX1 (UniProt Q96RV3) -0.019, POGZ (UniProt Q7Z3K3) 0.026, PPP1R12C (UniProt Q9BZL4) -0.05, PSMA3 (UniProt H0YJ03) -0.027, PSMD8 (UniProt K7ERW6) 0.052, PCID2 (UniProt Q5JVF3) -0.086, POLB (UniProt P06746) -0.118, PEX5 isoform 4 (UniProt P50542) 0.097, PIAS4 (UniProt Q8N2W9) 0.129, PUM1 (UniProt Q14671) -0.045, PSMC3 (UniProt E9PLG2) 0.27, PUF60 isoform 2 (UniProt Q9UHX1) -0.148, PGK2 (UniProt P07205) 0.034, PNPLA4 (UniProt P41247) 0.108, PKM isoform 2 (UniProt P14618) -0.047, PRR14L (UniProt Q5THK1) 0.166, PTK2B (UniProt Q14289) 0.025, PI4K2B (UniProt Q8TCG2) 0.048

compound: C1CN(CCC1(CC2=CC=C(C=C2)Cl)N)C3=NC=NC4=C3C=CN4; assay: as above
Outline: as §1

log2 fold change, inactive:
PCNX1 (UniProt Q96RV3) -0.041, POGZ (UniProt Q7Z3K3) 0.115, PPP1R12C (UniProt Q9BZL4) -0.238, PSMA3 (UniProt H0YJ03) 0.2, PSMD8 (UniProt K7ERW6) -0.148, PCID2 (UniProt Q5JVF3) -0.161, POLB (UniProt P06746) 0.002, PEX5 isoform 4 (UniProt P50542) -0.078, PIAS4 (UniProt Q8N2W9) -0.045, PUM1 (UniProt Q14671) -0.024, PSMC3 (UniProt E9PLG2) -0.045, PUF60 isoform 2 (UniProt Q9UHX1) -0.148, PGK2 (UniProt P07205) 0.029, PNPLA4 (UniProt P41247) 0.029, PKM isoform 2 (UniProt P14618) 0.003, PRR14L (UniProt Q5THK1) -0.023, PTK2B (UniProt Q14289) 0.105, PI4K2B (UniProt Q8TCG2) -0.173

compound: C1COCCN1CCN2C3=CC=CC=C3N=C2NC(=O)C4=CC(=CC=C4)[N+](=O)[O-] [IRAK-1-4 Inhibitor I]; assay: as above
Outline: as §1

log2 fold change, inactive:
PCBP2 (UniProt F8VZX2) -0.177, PHC3 isoform 7 (UniProt Q8NDX5) -0.377, PCF11 (UniProt O94913) 0.002, PPP2R5C isoform 2 (UniProt Q13362) -0.036, POGZ (UniProt Q7Z3K3) -0.133, PSMA3 (UniProt H0YJ03) 0.023, PTEN isoform 2 (UniProt P60484) -0.227, PSMD8 (UniProt K7ERW6) 0.018, PDE4DIP (UniProt E9PS60) -0.183, PCID2 (UniProt Q5JVF3) -0.008, PIAS4 (UniProt Q8N2W9) -0.111, PUM1 (UniProt Q14671) 0.101, PSMC3 (UniProt E9PLG2) -0.064, PGK2 (UniProt P07205) 0.039, PRKD3 (UniProt O94806) 0.189, PNPLA4 (UniProt P41247) -0.094, PSD3 (UniProt Q9NYI0) 0.014, PKM isoform 2 (UniProt P14618) -0.018, PTK2B (UniProt Q14289) -0.095, PI4K2B (UniProt Q8TCG2) 0.035, PSMA3 (UniProt G3V4X5) -0.451
